In PubChem BioAssay AID1347416 (National Center for Advancing Translational Sciences (NCATS), 2020):
The campaign covered roughly 4,100 compounds. About 1,600 (39%) were called active. Another 25% or so got no clear call; they are omitted. The list shows a part of the results. A number with no mark means an inactive call. Calls follow the shape of the dose curve; as a rule, active = well fitted inhibition curve with a large enough effect; inconclusive = small, poorly fitted or top-dose-only effect; inactive = no such curve, though single readings can be large or run the other way.
% is scaled to controls: 0 for no effect and ±100 for the full control effect; potency is read from the fitted curve at half-maximal effect.

Assay: qHTS Validation assay for Inhibitors of Plasmodium falciparum Dd2 growth in vitro; also: nearly all actives have a fitted effect of over 70% in size
Details: P. falciparum Dd2 in RBCs, SYBR Green growth, 72 h; series mostly up to 28.7 µM; activity change, negative = inhibition: at the top concentration
In short: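 P. falciparum Dd2-infected red blood cells (2.5% hematocrit, 0.3% parasitemia) grown 72 h at 37 °C under 5% O2 with compounds in a titration, 29 uM to 0.5 nM final. Growth read as SYBR Green-1 fluorescence after ~16 h lysis; artesunate 300 nM as positive control.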
With `O=C(NC1CCCN(c2cc(-c3ccccc3)[nH]n2)C1)c1cccc(Cl)c1` (centres undefined) the “activity change, negative = inhibition” value was -27.5%. With `CN(Cc1ccc(C2CC(=O)Nc3n[nH]c(C4CCC4)c32)o1)S(C)(=O)=O` (centres undefined) the “activity change, negative = inhibition” value was 18.7%. With `CCCS(=O)(=O)N1CC(=O)N(c2cccc(F)c2)C(C)(C(=O)NC2CCCCCC2)C1` (centres undefined) the “activity change, negative = inhibition” value was 23.3%. In the case of `Nc1nonc1-n1nnc(C(=O)N/N=C/c2ccc(Cl)cc2)c1-c1ccc2c(c1)OCO2`, the Potency is reported as 376 nM (active). With `Cc1ccccc1NC(=O)c1c(NC(=O)c2cccs2)sc2c1CCC(C)C2` (centres undefined) the “activity change, negative = inhibition” value was -9.18%. With `COc1ccc(NC(=O)c2c(C)oc3ccc(O)c(CN4CCCCCC4)c23)cc1Cl` the Potency was 1880 nM (active). For `O=C1NCCCCCCN(C(=O)C2CCC2)[C@H]2C[C@H](c3nc(-c4cccnc4)no3)C[C@@H]12`, the “activity change, negative = inhibition” value was 3.93%. In the case of `Cc1ccc(C)c(-c2[nH]ncc2CN2CCCC(CO)(CCc3ccccc3)C2)c1` (centres undefined), the “activity change, negative = inhibition” value is reported as -24.8%. In the case of `Nc1nonc1-n1nnc(C(=O)N/N=C/c2ccc(Br)cc2)c1-c1ccc2c(c1)OCO2`, the Potency is reported as 422 nM (active). With `Cc1cccc(N(C)S(=O)(=O)c2nnc(NC(=O)C(C)Oc3ccccc3)s2)c1` (centres undefined) the “activity change, negative = inhibition” value was -12.3%. For `Cc1cc(O)c(-c2cc(C(=O)Nc3ccc(S(=O)(=O)N4CCOCC4)cc3)[nH]n2)cc1C`, the Potency was 1680 nM (active). With `OC(c1cc(-c2ccc(C(F)(F)F)cc2)nc(C(F)(F)F)c1)C1CCCCN1` (centres undefined) the Potency was 150 nM (active). In the case of `Cc1cc(O)c(-c2ccnc3cc(-c4ccccc4)nn23)cc1Cl`, the Potency is reported as 1880 nM (active). In the case of `O=C(Nc1ccc(S(=O)(=O)N2CCOCC2)cc1)c1cc(-c2cc(Cl)ccc2O)n[nH]1`, the Potency is reported as 2660 nM (active). With `O=C(Nc1ccc(-c2nc3cc(NC(=O)c4ccccc4F)ccc3o2)cc1)c1ccccc1F` the “activity change, negative = inhibition” value was 54%. For `CCCCn1c(=N)c(C(=O)NC2CCCCC2)cc2c(=O)n3cccc(C)c3nc21`, the Potency was 1500 nM (active). In the case of `COc1cccc(CNC(=O)N[C@@H]2CN(Cc3ccncc3)C[C@H]2CN(C)C)c1`, the “activity change, negative = inhibition” value is reported as 0%. In the case of `Cc1ccc(CCNC(=O)C2CCN(C(=O)c3cc4c(=O)[nH]c(C)cn4n3)CC2)cc1`, the “activity change, negative = inhibition” value is reported as 7.15%. For `O=c1n(-c2ccc(Cl)cc2)nc2n1CCN(Cc1cccc3ccccc13)C2`, the “activity change, negative = inhibition” value was 33.4%. In the case of `c1ccc(-c2noc(-c3ccn4c(CN5CCN(c6ccccn6)CC5)nnc4c3)n2)cc1`, the “activity change, negative = inhibition” value is reported as -6.11%. For `COc1ccccc1N1CCN(C(=O)c2ccc3c(=O)n(Cc4ccc5c(c4)OCO5)c(=O)[nH]c3c2)CC1`, the Potency was 2990 nM (active). With `CCCn1c(=N)c(C(=O)NCc2ccc3c(c2)OCO3)cc2c(=O)n3cccc(C)c3nc21` the Potency was 10600 nM (active). In the case of `O=C(CCc1nc2cccnc2n1Cc1ccccc1)NCc1cccc(Cl)c1`, the “activity change, negative = inhibition” value is reported as 12.7%. With `COCC(=O)N[C@H]1C[C@@H](CO)N(Cc2cn[nH]c2-c2ccccc2)C1` the “activity change, negative = inhibition” value was 9.64%. In the case of `CCCn1c(=N)c(C(=O)NC2CCCC2)cc2c(=O)n3cccc(C)c3nc21`, the Potency is reported as 5960 nM (active). In the case of `Oc1ccc(Cl)cc1-c1cc(C(F)(F)C(F)F)nc(-c2ccccc2)n1`, the Potency is reported as 842 nM (active). For `CC(C)CCNC(=O)c1ccc2c(c1)CC(=O)N2Cc1ccccc1`, the “activity change, negative = inhibition” value was 1.52%. In the case of `C#CCN(C)Cc1nc(C2(O)CCN(C(C)=O)CC2)cs1`, the “activity change, negative = inhibition” value is reported as 10.6% [at 43.1 µM]. With `CCn1nc(C)c(-c2cc(C(=O)NCCc3noc(-c4ccccc4)n3)no2)c1C` the “activity change, negative = inhibition” value was -0.509%. With `COC(=O)c1c(NC(=O)/C(C#N)=C/c2ccc(OC)cc2)sc2c1CCC2` the “activity change, negative = inhibition” value was 23.8%. For `COc1cc(NS(=O)(=O)c2cnc(N)nc2)cc(OC)c1`, the “activity change, negative = inhibition” value was 0%. With `COc1ccc(-c2c3c(nc4sc(C(=O)Nc5ccc(F)cc5)c(N)c24)CC(C)(C)CC3=O)cc1` the Potency was 944 nM (active). With `Cc1nc2sc(C(=O)Nc3ccc(F)cc3)c(N)c2c(-c2ccc(Br)cc2)c1C(=O)Nc1ccc(Cl)cc1` the Potency was 8410 nM (active). In the case of `Nc1nonc1-n1nnc(C(=O)N/N=C/c2ccc(F)cc2)c1-c1ccc2c(c1)OCO2`, the Potency is reported as 335 nM (active). With `Cc1ccc(-c2c(C(=O)N/N=C/c3cccc(Cl)c3)nnn2-c2nonc2N)cc1` the Potency was 237 nM (active). In the case of `COc1cc(Cl)c(NC2=CC(=O)C(=O)c3ccccc32)c(OC)c1`, the Potency is reported as 1680 nM (active). With `COc1ccc(S(=O)(=O)N2CCC(Oc3ncccc3C(=O)N3CCOCC3)C2)cc1` (centres undefined) the “activity change, negative = inhibition” value was 17.3%. In the case of `COc1cc2c(cc1OC)[C@H](C)N(C(=O)COc1ccccc1)CC2`, the “activity change, negative = inhibition” value is reported as -6.38%. With `COc1ccc(OC)c(NC(=O)c2ccc3c(c2)N(S(=O)(=O)c2ccccc2)CC3)c1` the “activity change, negative = inhibition” value was -26.8%. With `CCC(C)(C)n1nnnc1C(c1cccnc1)N1CCN(c2cccc(C(F)(F)F)c2)CC1` (centres undefined) the Potency was 6680 nM (active). With `CN(C)C[C@@H]1CN(c2ccncn2)C[C@H]1NC(=O)c1cnco1` the “activity change, negative = inhibition” value was 16.3%. With `Cc1noc(-c2ccn3c(CNC(=O)c4ccccc4Cl)nnc3c2)n1` the “activity change, negative = inhibition” value was 10.4%. For `CCn1c(CO)nnc1C1CC(NC(=O)c2cnc3sccn3c2=O)C1` (centres undefined), the “activity change, negative = inhibition” value was -13.6%. With `COc1cc(OC)c(C(=O)N2CCCC2)cc1OC` the “activity change, negative = inhibition” value was 30.6%.
